Compounds with a hit are over-represented: about 3.6% of the library has one in this group of screens.
mHTT CaM bind: inhibitors of human mutant huntingtin-calmodulin interaction; P42858; inhibition, % at 15 µM; AlphaScreen His-mHTT/GST-CaM binding, luminescence; 3.6% of 190,000 active; AID 1671202
Pf apPOL block: Pf-apPOL DNA polymerase inhibition | Recombinant Pf-apPOL, molecular beacon fluorescence, 1.5 h | inhibition, % at 10 µM | 0.25% of 210,000 active
Large screens that a line does not name were inactive; ! = a repeat was not active. Cut-off read from the data, not from the text of the source: active = inhibition above about 50%; inactive = the rest.

N#Cc1ccnc(Oc2ccc3c(c2)OCO3)c1	none (no result: Pf apPOL block)
Cc1ccc2[nH]c3c(cc(NCCCO)c4c(=O)c5ccccc5c(=O)c43)oc2c1	mHTT CaM bind 60
O=[N+]([O-])c1ccccc1C1Nc2c(cccc2[N+](=O)[O-])C2C=CCC21 (stereo not given)	mHTT CaM bind 65.0
Cc1ccccc1OCC(=O)Nc1ccc(-c2nc3ncccc3o2)cc1	none
C[C@H](c1ccccc1)N1C[C@H](COCc2ccccc2)Oc2cc(N3CCC[C@H]3CO)ccc2S1(=O)=O	none
COc1ccc(CC(=O)Nc2sc(-c3ccccc3)cc2C(N)=O)cc1OC	mHTT CaM bind 83.4
O=C(C1CCCN(c2nccc3sccc23)C1)N1CCN(c2ccc(F)cc2)CC1 (stereo not given)	mHTT CaM bind 94.6
O=C(NC1CCCC1)c1c(O)c2cccc3c2n(c1=O)CC3	none
O=C(c1cc(F)cc(F)c1)N1CCC(n2c(-c3ccco3)nc3cccnc32)C1 (stereo not given)	none
O=[N+]([O-])c1ccc(Sc2ccsc2)c([N+](=O)[O-])c1	mHTT CaM bind 69 (no result: Pf apPOL block)
Cc1cc2[nH]c(C(=O)Nc3ccccc3C)c(CN3CCCC3)c2s1	none
CCn1c(=O)c(N2CCN(C(=O)COc3ccc(Cl)cc3C)CC2)nc2ccncc21	mHTT CaM bind 60.8
CC1=NN(c2ccccc2)C(=O)/C1=C/c1ccc(O)c(Cl)c1	none
Cc1cc(OCC(=O)Nc2ccc(F)cc2F)nc(N2CCC(C)CC2)n1	none
Cc1noc(C)c1C(=O)Nc1ccc(Sc2ccccc2)nc1Sc1ccccc1	none (no result: mHTT CaM bind)
Cc1cc(NC(=O)c2ccccc2)cc(C)c1O	none
COc1ccc(Cl)cc1S(=O)(=O)NCC(c1ccc2c(c1)CCN2C)N(C)C (stereo not given)	mHTT CaM bind 69
Cc1cccc2[nH]c(-c3ccc(NC(=O)c4ccc(N)cc4)cc3)nc12	none
O=C(O)c1ccc(NC(CS(=O)(=O)Cc2ccccc2F)C(=O)O)c([N+](=O)[O-])c1 (stereo not given)	none
Cc1cccc(C(=O)NCCC2CCN(C(=O)NC3CCCCC3)CC2)c1	none
COc1ccc(I)cc1S(=O)(=O)n1nnc2ccccc21	mHTT CaM bind 89
CCOc1ccccc1Oc1c(C(F)(F)F)oc2c(CN(C)C)c(O)ccc2c1=O	none
CCN(CC)c1ccc(/C=C2/C(=O)N(c3ccc(C)c(C)c3)N=C2C)cc1	mHTT CaM bind 86
CCc1onc(C)c1C1CCCN1Cc1ccc(F)cc1 (stereo not given)	none
CCOc1cccc2cc(C(=O)Nc3nccs3)c(=Nc3ccccc3OC)oc12	none
O=C(c1ccc(F)c(Cl)c1)N1CCC(n2c(-c3ccoc3)nc3cccnc32)C1 (stereo not given)	mHTT CaM bind 99.2
COc1cc(C=C2SC(=S)N(c3ccc(C(=O)O)c(O)c3)C2=O)ccc1O	mHTT CaM bind 70
CCN1c2ccccc2-n2cccc2C12CCN(C(=O)Nc1ccccc1C)CC2	none
O=C(CSc1nnc2c(n1)[nH]c1ccccc12)Nc1ccccc1	none
O=C(c1ccc2[nH]ccc2c1)N1CCC2(CC1)NC(=O)N(Cc1ccc(Cl)cc1)C2=O	none
O=C(NCc1cccnc1)C1CCN(Cc2cc3ccccc3n2Cc2ccccc2)CC1	mHTT CaM bind 68
COCCn1cc2c3c(cccc31)CN(C(=O)NCc1ccccc1)CC2	none
COc1ccccc1OCC1CN(C(=O)c2ccc(Cl)cc2)CCO1 (stereo not given)	none
Cc1ccc(Cn2c(CN3CCC(C(=O)NCCN(C)C)CC3)cc3ccccc32)cc1	mHTT CaM bind 99
CCN(CCCNC(=O)CC(C(=O)N1CCc2ccccc21)n1ccnc1)c1cccc(C)c1 (stereo not given)	mHTT CaM bind 74
O=C(O)CC(C(=O)O)c1ccco1 (stereo not given)	none (no result: Pf apPOL block)
Cc1nc(C2CCN(Cc3ccccn3)CC2)n[nH]1	mHTT CaM bind 99
CCC(=O)Nc1c(-c2ccc(C(C)(C)C)cc2)n[nH]c1C	none
CC(C)N1C(=O)c2cccnc2Sc2cc(C(=O)NC3CC3)ccc21	none
O=C(c1cnn2c1NC(c1cccs1)CC2C(F)(F)F)N1CCCCC1 (stereo not given)	none
Cn1c(N2CCC(C(=O)NCCCN3CCOCC3)CC2)cc(=O)n(C)c1=O	none
CC(C)C1C(=O)N(Cc2cn(CCC3OCCCO3)nn2)CCS(=O)(=O)N1Cc1ccc(-c2ccc(F)nc2)cc1 (stereo not given)	none
COc1cc(OC)cc(-c2nnc(NC(=O)c3ccc(S(=O)(=O)N(C)C)cc3)o2)c1	none
N#CC1=C(N)Oc2n[nH]c(-c3ccccn3)c2C1c1ccc2c(c1)OCO2 (stereo not given)	mHTT CaM bind 62.0
Clc1cc2noc(-c3ccccc3)c2cc1Cl	none
CCOc1ccc(CCNc2ncnc3c2nc2n3CCCCC2)cc1OCC	none
Cc1cc2c(cc1C)NC(CC(=O)Nc1ccccc1OC(F)F)C(=O)N2 (stereo not given)	mHTT CaM bind 50!
COc1ccccc1N1CCN(C(=O)c2nn(-c3ccc(F)cc3)c(=O)cc2OC)CC1	none
Cc1cc(=O)n2[nH]c(C)c(-c3ccc(Cl)cc3)c2n1	none
CC1(C)CC(=O)c2cc3c(N)c(C(=O)c4cccs4)sc3nc2C1	none
Cc1ccsc1C(=O)Nc1cccn2cnnc12	none
CCCCCCSc1nnc2n(C)c(=O)c3c4c(sc3n12)COC(C)(C)C4	none
COc1cc(C(F)(F)F)c(-c2nc(-c3ccc(Cl)cc3)cs2)cn1	none (no result: mHTT CaM bind)
Oc1ccc(Cl)c2c1NC(c1ccc(Cl)cc1)C1CC=CC21 (stereo not given)	mHTT CaM bind 100
COc1ccc(/C=C2/C(=O)N(c3ccc(Cl)c(Cl)c3)N=C2C)cc1[N+](=O)[O-]	none
CC(=O)N(C1=C(N2CCOCC2)C(=O)c2ccccc2C1=O)c1ccccc1	none
CCC(=O)NC1CCN(C(=O)c2ccc(F)cc2)C1 (stereo not given)	none
O=C(NCc1ccc(Cl)cc1)c1ccc(-c2cccnc2)nc1	none
O=S(=O)(O)c1cc(Br)ccc1I	none (no result: mHTT CaM bind)
CCCNC(=O)C1CCc2nc(N3CCN(C(C)=O)CC3)sc2C1 (stereo not given)	none
O=C1C(Nc2ccccc2)=C(N2CCCCC2)C(=O)c2ccccc21	none
COc1ccc(NC(=O)N2CC3CCCN3c3ccccc32)c(OC)c1 (stereo not given)	mHTT CaM bind 90
O=C(NC1CC1)c1ccnc(N2CCNC(c3ccccc3)C2)c1 (stereo not given)	none
Cc1oc2ccc(OC(=O)C(C)(C)C)cc2c1C(=O)OC(C)C	none
COc1ccc2c(c1)c(CN1CCC(C(=O)NCCN(C)Cc3ccccc3)CC1)cn2C	none
O=C(Nc1nc(-c2cccc([N+](=O)[O-])c2)cs1)c1ccno1	none
Cc1ccc(C(=O)N2CCC(CCNS(=O)(=O)c3cccc4nsnc34)CC2)cc1	mHTT CaM bind 51.5
Cc1ccc(CS(=O)(=O)Cc2ccc(C(=O)NCc3ccc(F)cc3)o2)cc1	none
N#Cc1nc(COc2ccccc2Cl)oc1NCCCn1ccnc1	mHTT CaM bind 100
CC(=O)N(C1=C(N2CCOCC2)C(=O)c2ccccc2C1=O)c1ccc(Cl)c(Cl)c1	mHTT CaM bind 95.8
COc1cc(OC)c2c(-c3ccccc3)cc(=O)oc2c1C(CCN1CCCC(C)C1)c1ccc2c(c1)OCO2 (stereo not given)	mHTT CaM bind 100
N=C1NC(=O)/C(=C/c2ccc(-c3cc([N+](=O)[O-])ccc3Cl)o2)S1	none
O=C(NCCCc1ccccc1)C1CCCN(C(=O)c2cccc(Cl)c2)C1 (stereo not given)	none
Nc1ccc2[nH]c3c(c2c1)CCCC3	mHTT CaM bind 67.8 (no result: Pf apPOL block)
CCOc1ccccc1NC(=O)c1cc(S(=O)(=O)NCc2ccccc2)ccc1F	none
